Data published in PubChem BioAssay (EPA / NIEHS).
Inconclusive results are not listed. Active and inactive are the calls of the source. Rule for the calls: active = hit-call score of the fitted dose curve at least 0.9, where 1 is the maximum; inconclusive = response in the unintended direction; inactive = score below 0.9.

Test: ATG_M_06_TRANS: Attagene TRANS-FACTORIAL HepG2 Assay for M06 Transcription Factor (Internal Marker) (AID 2282983)
Conditions: HepG2 Attagene TRANS M06 internal marker reporter
Experimental: ATG_TRANS is a cell-based, multiplexed-readout assay that uses HepG2, a human liver cell line, with measurements taken at 24 hours after chemical dosing in a 24-well plate.ATG_M_06_TRANS is one of 30 assay component(s) measured or calculated from the ATG_TRANS assay. It is designed to make measurements of mRNA induction, a form of inducible reporter, as detected with fluorescence intensity signals by Reverse transcription polymerase chain reaction (RT-PCR) and Capillary electrophoresis technology.Data from the assay component ATG_M_06_TRANS was analyzed into 1 assay endpoint. This assay endpoint, ATG_M_06_TRANS, was analyzed in the positive analysis fitting direction relative to DMSO as the negative control and baseline of activity. Using a type of inducible reporter, measures of mRNA for gain-of-signal activity can be used to understand the background control at the transcription factor-level as they relate to the gene . Furthermore, this assay endpoint can be referred to as a secondary readout, because this assay has produced multiple assay endpoints where this one serves a background control function. To generalize the intended target to other relatable targets, this assay endpoint is annotated to the background measurement intended target family, where the subfamily is internal marker.
Human liver HepG2 cells are transiently transfected with multiple reporter transcription units (MRTUs) in 6-well plates using FuGene 6 reagent (Roche; 3 ml FuGene/1 mg DNA). The MRTU constructs are regulated by a cis-regulating element (promoter). […] A major difference between the CIS and TRANS system is that in CIS activities of endogenous TFs are measured, whereas the TRANS assay evaluates changes in activities of exogenous, chimeric NR-Gal4 proteins. […] At the end of 24 hour incubation, total RNA was isolated using TriZol reagent (Invitrogen). The isolated RNA is then reverse-transcribed using oligo(dT) primer and Mo-MLV reverse transcriptase (Invitrogen) with DNAse I (Ambion) treatment for 30 min. The one-tenth of the produced cDNA was amplified by PCR using Taq DNA polymerase (Invitrogen) and two reporter sequence-specific primers. The PCR products were fluorescently labeled by primer extension with 6-arboxyfluorescein (6-FAM) 5'-labeled reporter sequence-specific primer (2 min at 95 C, 20 s at 68 C and 10 min at 72 C) and these products were digested with 5U of HpaI (New England Biolabs) for 2h at 37 C. The fragments were purified using Qiaquick PCR columns (Qiagen), analyzed on an ABI 3130xL genetic analyzer (Applied Biosystems) with peak positions identified by using a set of X-rhodamine (ROX)-labeled MapMarker1000 molecular weight standards (BioVentures). The raw capillary electrophoresis data was processed using Attagraph software (Attagene).

outcome, inactive:
Cc1ccccc1S(N)(=O)=O
Nc1ccc(S(=O)(=O)Nc2cnc3ccccc3n2)cc1
CCCCCCCCCCCCCC
CC/C=C\CCCCCO
CCCC[N+]1(C)CCCC1
O=C(Oc1ccccc1)c1ccccc1
Clc1ccc(Sc2cc(Cl)c(Cl)cc2Cl)cc1
O=C(O)c1cc(Cl)cc(Cl)c1O
CCCC(=O)OC
CN(C)CCC(c1ccc(Cl)cc1)c1ccccn1 (stereo not given)
CCC(C)=NO
Cc1ccccc1S(=O)(=O)O
OCCN(CCO)c1cccc(Cl)c1
COC(=O)/C=C\C(=O)OC
COC(=O)[C@]1(C)CCC[C@@]2(C)[C@H]1CC=C1C=C(C(C)C)CC[C@@H]12
COC(OC)C(C)c1ccccc1 (stereo not given)
C=C(C)C(=O)OCC1CCCO1 (stereo not given)
c1ccc2c(c1)Oc1ccccc1S2
CC(C)CC(=O)CC(C)C
Oc1cccc2ccccc12
CO[Si](CCCNCCN)(OC)OC
CCc1cc(C(N)=S)ccn1
CCCCCC[C@@H](O)C/C=C\CCCCCCCC(=O)O
CN1CCCC1
CC[N+](CC)(CC(=O)Nc1c(C)cccc1C)Cc1ccccc1 (tested in a mixture with another compound)
CCCc1c(OCCCCc2nn[nH]n2)ccc(C(C)=O)c1O
O=S(=O)(O)c1cccc2ccccc12
CCCCCCC(O)CCCCCCCCCCC(=O)OC (stereo not given)
Clc1ccccn1
CC1(C)S[C@@H]2[C@H](NC(=O)[C@H](N)c3ccccc3)C(=O)N2[C@H]1C(=O)O
C=CCOCC(CC)(CO)COCC=C
CCC(C)C1N=C(C)C(C)S1 (stereo not given)
O=C(O)c1nc(Cl)c(Cl)c(Cl)c1Cl
[O-][n+]1ccc(Cl)cc1
C1=CCC=C1
CCCCn1cc[n+](C)c1
C=C(C)C(=O)OCCCCCC
COc1cccc(OC)c1C(=O)O
O=C1NC(=O)[C@@H]2CC=CC[C@H]12
CCCCCCOC(=O)CCCCCCCC(=O)OCCCCCC
